Positions count from the first letter of the chain named. Whole data set: some 16,000 sequences, median “ka relative to ugcaugu” near 0.096, cut for the highest 2% near 0.35. The full list was thinned out, with the highest values kept by preference.
T1: RBFOX1 RRM RbFoxmut (Fox-RRM*) (Homo sapiens, UniProt Q9NWB1 109-208, R118D;E147R;N151S;E152T)
T1 sequence: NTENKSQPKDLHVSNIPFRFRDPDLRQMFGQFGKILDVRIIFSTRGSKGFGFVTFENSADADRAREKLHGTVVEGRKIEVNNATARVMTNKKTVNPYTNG

B1: CCUAGCA (DNA:RNA)
RNA: GGGAGACCGGAAUUCAGAUUGUCCCCUAGCAUUAAAUCCCGUCGUAGCCACCA
DNA 1: CAATCTGAATTCCGGTCTCCC
DNA 2: TGGTGGCTACGACGGGATT
B2: UUGCUUG (DNA:RNA)
RNA: GGGAGACCGGAAUUCAGAUUGUCCUUGCUUGUUAAAUCCCGUCGUAGCCACCA
DNA 1: CAATCTGAATTCCGGTCTCCC
DNA 2: TGGTGGCTACGACGGGATT
B3: UCCGUGC (DNA:RNA)
RNA: B2 RNA with U26C, G27C, C28G, U30G, G31C
DNA 1: CAATCTGAATTCCGGTCTCCC
DNA 2: TGGTGGCTACGACGGGATT
B4: GUGCUUG (DNA:RNA)
RNA: B2 RNA with U25G
DNA 1: CAATCTGAATTCCGGTCTCCC
DNA 2: TGGTGGCTACGACGGGATT
B5: GUCGUGC (DNA:RNA)
RNA: B2 RNA with U25G, G27C, C28G, U30G, G31C
DNA 1: CAATCTGAATTCCGGTCTCCC
DNA 2: TGGTGGCTACGACGGGATT
B6: UCCUUGC (DNA:RNA)
RNA: B2 RNA with U26C, G27C, C28U, U30G, G31C
DNA 1: CAATCTGAATTCCGGTCTCCC
DNA 2: TGGTGGCTACGACGGGATT
B7: UUGUUGC (DNA:RNA)
RNA: B2 RNA with C28U, U30G, G31C
DNA 1: CAATCTGAATTCCGGTCTCCC
DNA 2: TGGTGGCTACGACGGGATT
B8: CGGGAUC (DNA:RNA)
RNA: B2 RNA with U25C, U26G, C28G, U29A, G31C
DNA 1: CAATCTGAATTCCGGTCTCCC
DNA 2: TGGTGGCTACGACGGGATT
B9: GGAUUGU (DNA:RNA)
RNA: B2 RNA with U25G, U26G, G27A, C28U, U30G, G31U
DNA 1: CAATCTGAATTCCGGTCTCCC
DNA 2: TGGTGGCTACGACGGGATT
B10: GUAUCGU (DNA:RNA)
RNA: B2 RNA with U25G, G27A, C28U, U29C, U30G, G31U
DNA 1: CAATCTGAATTCCGGTCTCCC
DNA 2: TGGTGGCTACGACGGGATT
B11: GUCCCGU (DNA:RNA)
RNA: B2 RNA with U25G, G27C, U29C, U30G, G31U
DNA 1: CAATCTGAATTCCGGTCTCCC
DNA 2: TGGTGGCTACGACGGGATT
B12: CGGAUUG (DNA:RNA)
RNA: B2 RNA with U25C, U26G, C28A
DNA 1: CAATCTGAATTCCGGTCTCCC
DNA 2: TGGTGGCTACGACGGGATT
B13: UGAUAUC (DNA:RNA)
RNA: B2 RNA with U26G, G27A, C28U, U29A, G31C
DNA 1: CAATCTGAATTCCGGTCTCCC
DNA 2: TGGTGGCTACGACGGGATT
B14: GUAUUGU (DNA:RNA)
RNA: B2 RNA with U25G, G27A, C28U, U30G, G31U
DNA 1: CAATCTGAATTCCGGTCTCCC
DNA 2: TGGTGGCTACGACGGGATT
B15: UGAUAUG (DNA:RNA)
RNA: B2 RNA with U26G, G27A, C28U, U29A
DNA 1: CAATCTGAATTCCGGTCTCCC
DNA 2: TGGTGGCTACGACGGGATT
B16: UGAUAUA (DNA:RNA)
RNA: B2 RNA with U26G, G27A, C28U, U29A, G31A
DNA 1: CAATCTGAATTCCGGTCTCCC
DNA 2: TGGTGGCTACGACGGGATT
B17: CGUAUCG (DNA:RNA)
RNA: B1 RNA with C26G, G29U, A31G
DNA 1: CAATCTGAATTCCGGTCTCCC
DNA 2: TGGTGGCTACGACGGGATT
B18: GUCCGGA (DNA:RNA)
RNA: B1 RNA with C25G, C26U, U27C, A28C, C30G
DNA 1: CAATCTGAATTCCGGTCTCCC
DNA 2: TGGTGGCTACGACGGGATT
B19: CACCGGA (DNA:RNA)
RNA: B1 RNA with C26A, U27C, A28C, C30G
DNA 1: CAATCTGAATTCCGGTCTCCC
DNA 2: TGGTGGCTACGACGGGATT
B20: CGUCCGU (DNA:RNA)
RNA: B1 RNA with C26G, A28C, G29C, C30G, A31U
DNA 1: CAATCTGAATTCCGGTCTCCC
DNA 2: TGGTGGCTACGACGGGATT
B21: AUUCGUU (DNA:RNA)
RNA: B2 RNA with U25A, G27U, U29G, G31U
DNA 1: CAATCTGAATTCCGGTCTCCC
DNA 2: TGGTGGCTACGACGGGATT
B22: UUAGGAG (DNA:RNA)
RNA: B2 RNA with G27A, C28G, U29G, U30A
DNA 1: CAATCTGAATTCCGGTCTCCC
DNA 2: TGGTGGCTACGACGGGATT
B23: AGGCUCU (DNA:RNA)
RNA: B2 RNA with U25A, U26G, U30C, G31U
DNA 1: CAATCTGAATTCCGGTCTCCC
DNA 2: TGGTGGCTACGACGGGATT
B24: CGCGGGG (DNA:RNA)
RNA: B1 RNA with C26G, U27C, A28G, C30G, A31G
DNA 1: CAATCTGAATTCCGGTCTCCC
DNA 2: TGGTGGCTACGACGGGATT
B25: UCCAGCA (DNA:RNA)
RNA: B1 RNA with C25U, U27C
DNA 1: CAATCTGAATTCCGGTCTCCC
DNA 2: TGGTGGCTACGACGGGATT
B26: GGAUCGG (DNA:RNA)
RNA: B2 RNA with U25G, U26G, G27A, C28U, U29C, U30G
DNA 1: CAATCTGAATTCCGGTCTCCC
DNA 2: TGGTGGCTACGACGGGATT
B27: CACCACG (DNA:RNA)
RNA: B1 RNA with C26A, U27C, A28C, G29A, A31G
DNA 1: CAATCTGAATTCCGGTCTCCC
DNA 2: TGGTGGCTACGACGGGATT
B28: GUAUAUG (DNA:RNA)
RNA: B2 RNA with U25G, G27A, C28U, U29A
DNA 1: CAATCTGAATTCCGGTCTCCC
DNA 2: TGGTGGCTACGACGGGATT
B29: CGAUAUG (DNA:RNA)
RNA: B2 RNA with U25C, U26G, G27A, C28U, U29A
DNA 1: CAATCTGAATTCCGGTCTCCC
DNA 2: TGGTGGCTACGACGGGATT
B30: GGAUAUG (DNA:RNA)
RNA: B2 RNA with U25G, U26G, G27A, C28U, U29A
DNA 1: CAATCTGAATTCCGGTCTCCC
DNA 2: TGGTGGCTACGACGGGATT
B31: CGGAUCG (DNA:RNA)
RNA: B1 RNA with C26G, U27G, G29U, A31G
DNA 1: CAATCTGAATTCCGGTCTCCC
DNA 2: TGGTGGCTACGACGGGATT
B32: GGAUCGU (DNA:RNA)
RNA: GGGAGACCGGAAUUCAGAUUGUCCGGAUCGUUUAAAUCCCGUCGUAGCCACCA
DNA 1: CAATCTGAATTCCGGTCTCCC
DNA 2: TGGTGGCTACGACGGGATT
B33: GGGAUCG (DNA:RNA)
RNA: B2 RNA with U25G, U26G, C28A, U30C
DNA 1: CAATCTGAATTCCGGTCTCCC
DNA 2: TGGTGGCTACGACGGGATT
B34: GGGAUUG (DNA:RNA)
RNA: B2 RNA with U25G, U26G, C28A
DNA 1: CAATCTGAATTCCGGTCTCCC
DNA 2: TGGTGGCTACGACGGGATT
B35: CGAUCGU (DNA:RNA)
RNA: B32 RNA with G25C
DNA 1: CAATCTGAATTCCGGTCTCCC
DNA 2: TGGTGGCTACGACGGGATT
B36: AGAUCGU (DNA:RNA)
RNA: B32 RNA with G25A
DNA 1: CAATCTGAATTCCGGTCTCCC
DNA 2: TGGTGGCTACGACGGGATT

biological target: T1, RBFOX1 RRM RbFoxmut (Fox-RRM*); experiment: EMSA; HiTS-Eq, 1 nM pool, 10 min; buffer printed only for the single-RNA assays: 10 mM Tris pH 7.5, 150 mM NaCl, 3.4 mM EDTA, 0.001% NP-40, 30 C; conditions: tags: His6 N-terminal (pET28a); label: 5' 32P
How it was run: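 A pool of RNA with 7 randomized nucleotides, 5′-radiolabelled and with DNA-annealed flanks, was equilibrated at 1 nM for 10 min in 50 µL with purified RbFox RRM, wild type or mutant, across increasing protein concentrations. Free RNA was separated by 8% native PAGE, excised, reverse-transcribed, barcoded by PCR and sequenced. Relative association constants were obtained from read-count changes of each RNA species versus the control reaction and normalised to the cognate motif.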

Row | Binder | binding signal
1 | B1 | 0.119 KA relative to UGCAUGU
2 | B2 | 0.503 KA relative to UGCAUGU
3 | B3 | 0.084 KA relative to UGCAUGU
4 | B4 | 0.511 KA relative to UGCAUGU
5 | B5 | 0.167 KA relative to UGCAUGU
6 | B6 | 0.108 KA relative to UGCAUGU
7 | B7 | 0.148 KA relative to UGCAUGU
8 | B8 | 0.141 KA relative to UGCAUGU
9 | B9 | 0.39 KA relative to UGCAUGU
10 | B10 | 0.461 KA relative to UGCAUGU
11 | B11 | 0.11 KA relative to UGCAUGU
12 | B12 | 0.522 KA relative to UGCAUGU
13 | B13 | 0.145 KA relative to UGCAUGU
14 | B14 | 0.309 KA relative to UGCAUGU
15 | B15 | 0.437 KA relative to UGCAUGU
16 | B16 | 0.0947 KA relative to UGCAUGU
17 | B17 | 0.263 KA relative to UGCAUGU
18 | B18 | 0.0725 KA relative to UGCAUGU

Row | Binder | binding signal
19 | B19 | 0.0666 KA relative to UGCAUGU
20 | B20 | 0.119 KA relative to UGCAUGU
21 | B21 | 0.134 KA relative to UGCAUGU
22 | B22 | 0.129 KA relative to UGCAUGU
23 | B23 | 0.0577 KA relative to UGCAUGU
24 | B24 | 0.0735 KA relative to UGCAUGU
25 | B25 | 0.123 KA relative to UGCAUGU
26 | B26 | 0.176 KA relative to UGCAUGU
27 | B27 | 0.125 KA relative to UGCAUGU
28 | B28 | 0.199 KA relative to UGCAUGU
29 | B29 | 0.159 KA relative to UGCAUGU
30 | B30 | 0.496 KA relative to UGCAUGU
31 | B31 | 0.331 KA relative to UGCAUGU
32 | B32 | 0.354 KA relative to UGCAUGU
33 | B33 | 0.369 KA relative to UGCAUGU
34 | B34 | 0.282 KA relative to UGCAUGU
35 | B35 | 0.118 KA relative to UGCAUGU
36 | B36 | 0.105 KA relative to UGCAUGU
